Test results as given in paper PMC7862700, “An all-to-all approach to the identification of sequence-specific readers for epigenetic DNA modifications on cytosine”.

Tests used:
Test in all cases: DAPPL (digital affinity profiling via proximity ligation, sequencing); 10 mM Tris-HCl pH 7.5, 50 mM NaCl, 1 mM DTT, 4% glycerol, room temperature, 30 min; GST-TFs on glutathione beads, 16-mer random dsDNA library, 0.1% formaldehyde crosslink after washing; high values mean tight binding
[1] = molecular target: T1, FEV (Homo sapiens, UniProt Q99581 1-238); conditions: protein: recombinant; tags: N-terminal GST; dsDNA, one strand shown
T1 sequence: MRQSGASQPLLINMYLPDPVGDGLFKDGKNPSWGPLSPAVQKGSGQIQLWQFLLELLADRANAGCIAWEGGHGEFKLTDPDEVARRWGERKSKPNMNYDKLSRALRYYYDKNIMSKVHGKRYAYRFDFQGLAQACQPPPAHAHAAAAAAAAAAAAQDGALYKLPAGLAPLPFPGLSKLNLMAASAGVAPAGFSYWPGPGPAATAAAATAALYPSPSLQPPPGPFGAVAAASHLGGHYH
How it was run: (§1)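 Binding signal is each hexamer's read frequency for a factor divided by its frequency in the tag-only sample. The factors were GST-fused human transcription factors from yeast, captured on glutathione beads, DNA-barcoded and pooled with that sample. Pools were incubated with 200 nmole of a random double-stranded 16-mer DNA library in Tris/NaCl/DTT/glycerol buffer at room temperature for 30 min, then washed, crosslinked with 0.1% formaldehyde, proximity-ligated with BsaI/T4 ligase (1 h, 37 °C), PCR-amplified and sequenced on an Illumina NextSeq500.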

[2] = molecular target: ETV5 (Homo sapiens, UniProt P41161 1-510); conditions: protein: recombinant; tags: N-terminal GST; dsDNA, one strand shown
How it was run: as §1

[3] = molecular target: HSF1 (Homo sapiens, UniProt Q00613 1-529); conditions: protein: recombinant; tags: N-terminal GST; chain copies: 3; dsDNA, one strand shown
How it was run: as §1

[4] = molecular target: T2, SPIC (Homo sapiens, UniProt Q8N5J4 1-248); conditions: protein: recombinant; tags: N-terminal GST; dsDNA, one strand shown
T2 sequence: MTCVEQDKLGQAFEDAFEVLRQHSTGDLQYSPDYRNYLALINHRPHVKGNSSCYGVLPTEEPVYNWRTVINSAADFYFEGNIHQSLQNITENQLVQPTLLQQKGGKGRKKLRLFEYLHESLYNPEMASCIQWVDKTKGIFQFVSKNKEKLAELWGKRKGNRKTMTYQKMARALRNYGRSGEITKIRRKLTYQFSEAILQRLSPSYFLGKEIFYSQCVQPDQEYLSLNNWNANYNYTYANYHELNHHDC
How it was run: as §1

[5] = molecular target: ELF4 (Homo sapiens, UniProt Q99607 1-663); conditions: protein: recombinant; tags: N-terminal GST; dsDNA, one strand shown
How it was run: as §1

[6] = molecular target: T3, ELK4 (Homo sapiens, UniProt P28324-2 1-405); conditions: protein: recombinant; tags: N-terminal GST; dsDNA, one strand shown
T3 sequence: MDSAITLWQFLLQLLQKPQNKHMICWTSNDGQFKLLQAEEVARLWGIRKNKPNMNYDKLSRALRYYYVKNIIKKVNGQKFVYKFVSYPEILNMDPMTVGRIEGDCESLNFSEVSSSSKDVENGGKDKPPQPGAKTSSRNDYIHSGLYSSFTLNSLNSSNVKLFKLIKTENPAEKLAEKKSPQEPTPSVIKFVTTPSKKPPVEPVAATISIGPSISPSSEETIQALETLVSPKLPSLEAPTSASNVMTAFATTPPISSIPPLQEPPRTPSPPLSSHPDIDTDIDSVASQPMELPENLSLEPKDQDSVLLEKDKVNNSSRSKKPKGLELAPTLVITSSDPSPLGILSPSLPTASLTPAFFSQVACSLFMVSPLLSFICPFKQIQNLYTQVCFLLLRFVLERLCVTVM
How it was run: as §1

[7] = molecular target: T4, ETV2 (Homo sapiens, UniProt O00321 1-342); conditions: protein: recombinant; tags: N-terminal GST; dsDNA, one strand shown
T4 sequence: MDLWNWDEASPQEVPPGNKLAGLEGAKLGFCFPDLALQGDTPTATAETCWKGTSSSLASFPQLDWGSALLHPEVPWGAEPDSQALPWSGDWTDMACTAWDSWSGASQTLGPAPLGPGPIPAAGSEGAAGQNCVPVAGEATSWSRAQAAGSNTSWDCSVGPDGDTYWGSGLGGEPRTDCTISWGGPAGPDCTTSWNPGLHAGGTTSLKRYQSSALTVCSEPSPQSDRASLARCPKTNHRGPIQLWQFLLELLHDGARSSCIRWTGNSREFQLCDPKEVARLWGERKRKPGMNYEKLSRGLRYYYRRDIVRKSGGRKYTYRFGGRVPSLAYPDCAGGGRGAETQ
How it was run: as §1

[8] = molecular target: T5, ELF3 (Homo sapiens, UniProt P78545 1-371); conditions: protein: recombinant; tags: N-terminal GST; dsDNA, one strand shown
T5 sequence: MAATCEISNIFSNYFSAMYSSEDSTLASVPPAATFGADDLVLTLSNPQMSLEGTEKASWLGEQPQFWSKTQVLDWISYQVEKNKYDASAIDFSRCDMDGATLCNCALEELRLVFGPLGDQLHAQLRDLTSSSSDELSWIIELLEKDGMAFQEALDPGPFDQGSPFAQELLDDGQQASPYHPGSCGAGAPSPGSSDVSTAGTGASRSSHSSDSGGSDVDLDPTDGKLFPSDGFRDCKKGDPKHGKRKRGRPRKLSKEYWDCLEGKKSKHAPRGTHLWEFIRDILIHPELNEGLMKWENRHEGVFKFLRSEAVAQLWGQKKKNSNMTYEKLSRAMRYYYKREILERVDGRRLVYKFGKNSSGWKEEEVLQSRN
How it was run: as §1

[9] = molecular target: CRX (Homo sapiens, UniProt O43186 1-299); conditions: protein: recombinant; tags: N-terminal GST; dsDNA, one strand shown
How it was run: as §1

[10] = molecular target: ETV1 (Homo sapiens, UniProt P50549 1-477); conditions: protein: recombinant; tags: N-terminal GST; dsDNA, one strand shown
How it was run: as §1

[11] = molecular target: T6, ERF (Homo sapiens, UniProt P50548 1-548); conditions: protein: recombinant; tags: N-terminal GST; dsDNA, one strand shown
T6 sequence: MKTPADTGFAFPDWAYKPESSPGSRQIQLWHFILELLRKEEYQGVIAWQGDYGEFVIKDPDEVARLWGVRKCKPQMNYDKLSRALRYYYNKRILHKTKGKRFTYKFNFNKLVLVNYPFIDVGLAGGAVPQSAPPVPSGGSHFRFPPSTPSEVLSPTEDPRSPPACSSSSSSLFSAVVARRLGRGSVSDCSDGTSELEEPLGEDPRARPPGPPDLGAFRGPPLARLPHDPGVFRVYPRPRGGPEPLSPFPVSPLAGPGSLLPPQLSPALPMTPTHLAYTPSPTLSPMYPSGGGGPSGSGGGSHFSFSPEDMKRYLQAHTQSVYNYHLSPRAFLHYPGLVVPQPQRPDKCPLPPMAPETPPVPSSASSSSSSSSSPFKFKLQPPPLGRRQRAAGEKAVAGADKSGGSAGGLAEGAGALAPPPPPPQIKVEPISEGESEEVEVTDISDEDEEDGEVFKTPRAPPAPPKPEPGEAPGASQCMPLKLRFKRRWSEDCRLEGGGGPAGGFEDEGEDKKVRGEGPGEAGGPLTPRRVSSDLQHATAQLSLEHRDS
How it was run: as §1

[12] = molecular target: T7, ETV3L (Homo sapiens, UniProt Q6ZN32 1-361); conditions: protein: recombinant; tags: N-terminal GST; dsDNA, one strand shown
T7 sequence: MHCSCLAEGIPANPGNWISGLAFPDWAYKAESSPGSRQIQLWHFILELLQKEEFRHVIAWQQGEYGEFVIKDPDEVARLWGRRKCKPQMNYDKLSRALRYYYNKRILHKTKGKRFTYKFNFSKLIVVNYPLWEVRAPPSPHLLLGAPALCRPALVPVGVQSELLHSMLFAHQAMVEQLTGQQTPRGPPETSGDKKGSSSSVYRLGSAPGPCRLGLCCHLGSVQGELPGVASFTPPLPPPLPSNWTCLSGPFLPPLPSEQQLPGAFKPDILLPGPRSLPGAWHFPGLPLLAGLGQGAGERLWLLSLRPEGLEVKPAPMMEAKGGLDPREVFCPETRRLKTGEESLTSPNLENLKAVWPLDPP
How it was run: as §1

[13] = molecular target: T8, ETS2 (Homo sapiens, UniProt P15036 1-469); conditions: protein: recombinant; tags: N-terminal GST; dsDNA, one strand shown
T8 sequence: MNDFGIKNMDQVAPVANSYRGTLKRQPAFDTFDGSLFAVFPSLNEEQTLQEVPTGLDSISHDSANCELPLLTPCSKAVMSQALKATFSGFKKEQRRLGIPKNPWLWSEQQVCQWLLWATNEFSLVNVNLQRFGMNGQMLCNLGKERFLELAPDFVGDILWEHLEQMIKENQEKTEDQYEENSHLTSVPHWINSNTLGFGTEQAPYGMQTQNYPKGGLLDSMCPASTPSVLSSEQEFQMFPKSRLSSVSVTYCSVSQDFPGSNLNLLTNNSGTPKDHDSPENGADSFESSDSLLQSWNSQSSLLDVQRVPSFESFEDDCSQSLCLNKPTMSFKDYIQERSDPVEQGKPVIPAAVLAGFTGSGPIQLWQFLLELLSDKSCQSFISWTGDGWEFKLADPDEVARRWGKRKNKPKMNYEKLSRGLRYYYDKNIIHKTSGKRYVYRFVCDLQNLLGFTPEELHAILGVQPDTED
How it was run: as §1

[14] = molecular target: T9, SPDEF (Homo sapiens, UniProt O95238 1-335); conditions: protein: recombinant; tags: N-terminal GST; dsDNA, one strand shown
T9 sequence: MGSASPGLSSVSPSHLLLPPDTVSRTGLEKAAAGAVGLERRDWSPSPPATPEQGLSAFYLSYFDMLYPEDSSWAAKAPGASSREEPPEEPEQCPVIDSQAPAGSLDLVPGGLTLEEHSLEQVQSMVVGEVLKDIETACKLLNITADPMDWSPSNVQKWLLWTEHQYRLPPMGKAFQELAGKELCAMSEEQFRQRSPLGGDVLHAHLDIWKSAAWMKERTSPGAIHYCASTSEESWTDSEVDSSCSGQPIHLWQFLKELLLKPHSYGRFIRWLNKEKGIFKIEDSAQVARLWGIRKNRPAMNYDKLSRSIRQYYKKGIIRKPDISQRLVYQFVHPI
How it was run: as §1

[15] = molecular target: T10, ETV7 (Homo sapiens, UniProt Q9Y603 1-341); conditions: protein: recombinant; tags: N-terminal GST; dsDNA, one strand shown
T10 sequence: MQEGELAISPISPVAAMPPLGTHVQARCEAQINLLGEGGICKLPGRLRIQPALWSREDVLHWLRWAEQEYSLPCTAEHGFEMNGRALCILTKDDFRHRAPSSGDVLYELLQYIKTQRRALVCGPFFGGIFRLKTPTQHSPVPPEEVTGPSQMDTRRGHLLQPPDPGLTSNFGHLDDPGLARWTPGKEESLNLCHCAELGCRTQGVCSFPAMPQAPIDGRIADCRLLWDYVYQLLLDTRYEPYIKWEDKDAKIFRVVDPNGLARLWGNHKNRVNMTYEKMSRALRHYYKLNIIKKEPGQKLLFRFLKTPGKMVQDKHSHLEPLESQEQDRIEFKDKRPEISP
How it was run: as §1

[16] = molecular target: T11, ELF5 (Homo sapiens, UniProt Q9UKW6-2 1-255); conditions: protein: recombinant; tags: N-terminal GST; dsDNA, one strand shown
T11 sequence: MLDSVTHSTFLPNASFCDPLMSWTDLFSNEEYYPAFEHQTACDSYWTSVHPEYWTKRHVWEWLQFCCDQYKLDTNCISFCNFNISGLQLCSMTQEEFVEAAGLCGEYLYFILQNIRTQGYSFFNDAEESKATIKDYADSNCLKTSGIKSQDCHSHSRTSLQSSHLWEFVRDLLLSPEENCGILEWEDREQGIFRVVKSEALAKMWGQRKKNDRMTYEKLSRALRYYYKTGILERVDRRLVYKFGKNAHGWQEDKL
How it was run: as §1

[17] = molecular target: T12, ETV3 (Homo sapiens, UniProt P41162-2 1-143); conditions: protein: recombinant; tags: N-terminal GST; dsDNA, one strand shown
T12 sequence: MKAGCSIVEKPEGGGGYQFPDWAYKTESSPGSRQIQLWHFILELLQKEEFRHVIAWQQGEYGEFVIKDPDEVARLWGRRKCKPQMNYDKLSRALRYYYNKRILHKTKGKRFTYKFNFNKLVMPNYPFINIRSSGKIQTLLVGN
How it was run: as §1

[18] = molecular target: ETV6 (Homo sapiens, UniProt P41212 1-452); conditions: protein: recombinant; tags: N-terminal GST; dsDNA, one strand shown
How it was run: as §1

Sequence of ETV1 (P50549 whole entry): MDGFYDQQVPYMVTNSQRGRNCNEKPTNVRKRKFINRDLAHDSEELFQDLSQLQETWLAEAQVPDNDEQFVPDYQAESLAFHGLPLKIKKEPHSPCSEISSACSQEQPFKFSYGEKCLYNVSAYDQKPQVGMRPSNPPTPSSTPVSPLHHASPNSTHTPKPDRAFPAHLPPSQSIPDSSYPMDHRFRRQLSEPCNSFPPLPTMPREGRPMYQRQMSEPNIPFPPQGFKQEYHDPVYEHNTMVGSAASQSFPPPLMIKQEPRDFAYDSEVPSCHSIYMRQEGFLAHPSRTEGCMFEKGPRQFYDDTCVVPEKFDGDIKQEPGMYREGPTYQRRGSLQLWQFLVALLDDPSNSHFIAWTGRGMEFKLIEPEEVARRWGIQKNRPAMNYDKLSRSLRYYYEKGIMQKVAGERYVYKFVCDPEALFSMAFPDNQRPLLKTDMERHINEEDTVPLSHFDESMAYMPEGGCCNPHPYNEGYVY
Sequence of ETV6 (P41212 whole entry): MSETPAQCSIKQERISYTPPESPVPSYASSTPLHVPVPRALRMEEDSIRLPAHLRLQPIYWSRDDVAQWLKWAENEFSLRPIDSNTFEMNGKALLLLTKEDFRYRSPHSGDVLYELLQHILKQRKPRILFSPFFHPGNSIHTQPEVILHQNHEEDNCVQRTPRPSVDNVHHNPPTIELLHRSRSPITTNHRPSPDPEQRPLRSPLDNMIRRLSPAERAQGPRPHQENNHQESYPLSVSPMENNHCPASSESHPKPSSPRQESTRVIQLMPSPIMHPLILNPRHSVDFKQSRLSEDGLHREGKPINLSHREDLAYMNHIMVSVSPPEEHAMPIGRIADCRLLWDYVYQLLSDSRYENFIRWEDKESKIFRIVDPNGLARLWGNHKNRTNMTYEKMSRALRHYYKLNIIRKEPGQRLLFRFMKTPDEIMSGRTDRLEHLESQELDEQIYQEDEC
Sequence of ELF4 (Q99607 whole entry): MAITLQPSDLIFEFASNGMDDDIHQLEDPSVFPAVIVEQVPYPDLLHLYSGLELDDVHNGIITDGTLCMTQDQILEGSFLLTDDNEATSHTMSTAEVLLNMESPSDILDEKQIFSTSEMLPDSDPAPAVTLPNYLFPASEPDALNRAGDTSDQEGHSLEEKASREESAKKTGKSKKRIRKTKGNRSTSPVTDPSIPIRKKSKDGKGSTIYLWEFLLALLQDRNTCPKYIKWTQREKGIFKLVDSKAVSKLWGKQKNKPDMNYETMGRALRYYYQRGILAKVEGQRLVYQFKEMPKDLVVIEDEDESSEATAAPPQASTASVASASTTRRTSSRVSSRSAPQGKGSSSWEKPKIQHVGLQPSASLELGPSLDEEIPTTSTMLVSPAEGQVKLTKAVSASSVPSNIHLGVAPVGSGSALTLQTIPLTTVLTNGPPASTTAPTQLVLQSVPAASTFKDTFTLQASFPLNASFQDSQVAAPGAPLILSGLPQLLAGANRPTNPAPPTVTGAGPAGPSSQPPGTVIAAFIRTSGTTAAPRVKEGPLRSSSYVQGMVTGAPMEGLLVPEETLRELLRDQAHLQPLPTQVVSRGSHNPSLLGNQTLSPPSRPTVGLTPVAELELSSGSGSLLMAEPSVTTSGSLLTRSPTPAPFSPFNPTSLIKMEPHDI
Sequence of HSF1 (Q00613 whole entry): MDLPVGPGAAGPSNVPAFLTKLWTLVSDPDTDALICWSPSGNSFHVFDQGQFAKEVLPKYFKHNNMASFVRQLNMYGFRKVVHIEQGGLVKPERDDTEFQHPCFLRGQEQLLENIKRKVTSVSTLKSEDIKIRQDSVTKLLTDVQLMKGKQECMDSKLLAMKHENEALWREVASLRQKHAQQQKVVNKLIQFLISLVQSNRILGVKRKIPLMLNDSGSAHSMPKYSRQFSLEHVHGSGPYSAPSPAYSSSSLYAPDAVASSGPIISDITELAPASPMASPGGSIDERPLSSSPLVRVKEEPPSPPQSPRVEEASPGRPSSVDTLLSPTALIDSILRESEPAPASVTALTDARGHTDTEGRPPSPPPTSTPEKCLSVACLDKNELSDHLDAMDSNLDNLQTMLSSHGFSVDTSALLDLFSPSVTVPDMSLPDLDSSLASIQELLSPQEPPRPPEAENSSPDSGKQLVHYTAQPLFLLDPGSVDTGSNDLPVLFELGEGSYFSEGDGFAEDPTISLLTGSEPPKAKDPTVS
Sequence of ETV5 (P41161 whole entry): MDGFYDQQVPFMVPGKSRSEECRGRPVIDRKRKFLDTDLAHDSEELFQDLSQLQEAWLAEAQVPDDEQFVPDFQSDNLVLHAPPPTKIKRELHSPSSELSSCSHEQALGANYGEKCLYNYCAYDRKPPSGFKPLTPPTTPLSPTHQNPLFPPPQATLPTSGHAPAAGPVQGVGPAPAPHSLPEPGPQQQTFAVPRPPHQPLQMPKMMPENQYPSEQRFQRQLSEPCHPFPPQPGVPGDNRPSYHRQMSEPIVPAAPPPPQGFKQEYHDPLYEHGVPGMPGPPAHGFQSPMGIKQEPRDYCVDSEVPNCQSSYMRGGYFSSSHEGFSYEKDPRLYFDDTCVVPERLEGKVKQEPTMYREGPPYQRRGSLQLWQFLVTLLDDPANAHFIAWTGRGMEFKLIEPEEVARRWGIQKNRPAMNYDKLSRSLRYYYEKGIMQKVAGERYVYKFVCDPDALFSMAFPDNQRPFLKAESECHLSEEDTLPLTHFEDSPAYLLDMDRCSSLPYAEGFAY
Sequence of CRX (O43186 whole entry): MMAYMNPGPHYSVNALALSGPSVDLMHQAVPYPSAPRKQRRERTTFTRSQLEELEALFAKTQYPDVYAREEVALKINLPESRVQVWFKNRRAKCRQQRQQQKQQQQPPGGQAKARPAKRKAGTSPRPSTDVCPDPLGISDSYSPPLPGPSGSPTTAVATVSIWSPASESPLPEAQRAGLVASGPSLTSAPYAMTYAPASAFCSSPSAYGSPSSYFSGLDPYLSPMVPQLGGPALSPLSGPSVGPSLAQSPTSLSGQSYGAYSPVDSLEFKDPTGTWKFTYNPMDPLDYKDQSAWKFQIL

With TACCTG as the sequence, how does the binding signal [1] read?
The binding signal was 1.11 fold enrichment (6-mer frequency, TF over GST control).

What about the binding signal [2] of the same sequence?
Its binding signal is 1.19 fold enrichment (6-mer frequency, TF over GST control).

What about the binding signal [3] of the same sequence?
The binding signal was 1.04 fold enrichment (6-mer frequency, TF over GST control).

And the binding signal [4]?
The binding signal was 1.04 fold enrichment (6-mer frequency, TF over GST control).

What about the binding signal [5] of the same sequence?
The binding signal was 1.14 fold enrichment (6-mer frequency, TF over GST control).

And the binding signal [6]?
The binding signal was 1.07 fold enrichment (6-mer frequency, TF over GST control).

What about the binding signal [7] of the same sequence?
Its binding signal is 1.14 fold enrichment (6-mer frequency, TF over GST control).

What about the binding signal [8] of the same sequence?
Its binding signal is 1.15 fold enrichment (6-mer frequency, TF over GST control).

What about the binding signal [9] of the same sequence?
Its binding signal is 1.11 fold enrichment (6-mer frequency, TF over GST control).

What about the binding signal [10] of the same sequence?
Its binding signal is 1.27 fold enrichment (6-mer frequency, TF over GST control).

What about the binding signal [11] of the same sequence?
Its binding signal is 1.22 fold enrichment (6-mer frequency, TF over GST control).

And the binding signal [12]?
The binding signal was 1.09 fold enrichment (6-mer frequency, TF over GST control).

What about the binding signal [13] of the same sequence?
Its binding signal is 1.15 fold enrichment (6-mer frequency, TF over GST control).

What about the binding signal [14] of the same sequence?
The binding signal was 1.11 fold enrichment (6-mer frequency, TF over GST control).

What about the binding signal [15] of the same sequence?
Its binding signal is 1.24 fold enrichment (6-mer frequency, TF over GST control).

And the binding signal [16]?
The binding signal was 1.21 fold enrichment (6-mer frequency, TF over GST control).

What about the binding signal [17] of the same sequence?
Its binding signal is 1.19 fold enrichment (6-mer frequency, TF over GST control).

And the binding signal [18]?
Its binding signal is 1.2 fold enrichment (6-mer frequency, TF over GST control).
